According to PubChem BioAssay (EPA / NIEHS):
Calls of active or inactive are those of the source. The calls were made as follows: active = hit-call score of the fitted dose curve at least 0.9, where 1 is the maximum; inactive = score below 0.9.

Assays:
Conditions in all cases: mRNA level, 48 h; actives raise or lower the signal
[1] = read-out: MicroRNA 122 (MIR122), gene 406906; assay: LTEA_HepaRG_MIR122: Life Technologies and Expression Analysis (LTEA) Assay for MicroRNA 122 (MIR122) using HepaRG (AID 2283516); also: the transcript read is the microRNA miR-122
How it was run: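 Differentiated human HepaRG cells in serum-free induction medium exposed 48 h to 8 half-log concentrations from 100 uM in 0.5% DMSO, duplicate. MIR122 quantified by Fluidigm TaqMan qRT-PCR, normalised to ACTB, GAPDH, POLR2A; fold change fitted bidirectionally versus DMSO.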

[2] = read-out: matrix metalloproteinase-10 (MMP10), MMP10 (gene 4319); assay: LTEA_HepaRG_MMP10: Life Technologies and Expression Analysis (LTEA) Assay for matrix metalloproteinase-10 (MMP10) using HepaRG (AID 2283517)
How it was run: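 HepaRG, collagen I, ~100,000 cells/well; serum-free induction medium; 48 h exposure, duplicate, 8-pt half-log to 100 uM, 0.5% DMSO. Readout: TaqMan qRT-PCR, normalized to ACTB/GAPDH/POLR2A; bidirectional fit vs DMSO.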

[3] = read-out: MYC, MYC (gene 4609); assay: LTEA_HepaRG_MYC: Life Technologies and Expression Analysis (LTEA) Assay for MYC using HepaRG (AID 2283518)
How it was run: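 Expression changes were scored by TaqMan qRT-PCR with ACTB, GAPDH and POLR2A normalization. Cultures in serum-free induction medium received duplicate 8-point concentration series, highest 100 uM, for 48 h; DMSO (0.5%) served as baseline.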

[4] = read-out: matrix metalloproteinase-3 (MMP3), MMP3 (gene 4314); assay: LTEA_HepaRG_MMP3: Life Technologies and Expression Analysis (LTEA) Assay for matrix metalloproteinase-3 (MMP3) using HepaRG (AID 2283519)
How it was run: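 Differentiated human HepaRG cells, plated 48 h on collagen I, were exposed in duplicate for 48 h in serum-free induction medium to eight half-log concentrations up to 100 uM in 0.5% DMSO. MMP3 mRNA was quantified by TaqMan qRT-PCR, normalised to ACTB, GAPDH and POLR2A.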

[5] = read-out: Paternally Expressed 10 (PEG10), PEG10 (gene 23089); assay: LTEA_HepaRG_PEG10: Life Technologies and Expression Analysis (LTEA) Assay for Paternally Expressed 10 (PEG10) using HepaRG (AID 2283520)
How it was run: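 Differentiated HepaRG cells exposed 48 h in serum-free induction medium to eight half-log concentrations topping at 100 uM, 0.5% DMSO, in duplicate. PEG10 mRNA quantified by TaqMan qRT-PCR, normalized to ACTB, GAPDH and POLR2A; bidirectional fit versus DMSO.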

[6] = read-out: Nuclear factor NF-kappa-B p105 subunit (Homo sapiens) (UniProt P19838); assay: LTEA_HepaRG_NFKB1: Life Technologies and Expression Analysis (LTEA) Assay for Nuclear Factor Kappa B Subunit 1 (NFKB1) using HepaRG (AID 2283521)
How it was run: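 Differentiated human HepaRG cells were exposed for 48 h in serum-free induction medium to eight concentrations (top 100 uM, half-log steps, 0.5% DMSO), in duplicate. NFKB1 mRNA was measured by TaqMan qRT-PCR, normalized to ACTB/GAPDH/POLR2A, and fitted bidirectionally against DMSO.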

[7] = read-out: Protein phosphatase 2A (PPP2R4), PTPA (gene 5524); assay: LTEA_HepaRG_PPP2R4: Life Technologies and Expression Analysis (LTEA) Assay for Protein phosphatase 2A (PPP2R4) using HepaRG (AID 2283522)
How it was run: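 Differentiated human HepaRG cells in serum-free induction medium were exposed 48 h to 8 concentrations (top 100 µM, half-log steps, duplicate) in 0.5% DMSO. PPP2R4 mRNA was measured by TaqMan qRT-PCR, normalised to ACTB, GAPDH and POLR2A, and fitted bidirectionally versus DMSO.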

[8] = read-out: Phosphatase and tensin (PTEN), PTEN (gene 5728); assay: LTEA_HepaRG_PTEN: Life Technologies and Expression Analysis (LTEA) Assay for Phosphatase and tensin (PTEN) using HepaRG (AID 2283523)
How it was run: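 Differentiated human HepaRG cells, plated 48 h then switched to serum-free induction medium, were exposed in duplicate for 48 h to eight half-log concentrations up to 100 uM in 0.5% DMSO. PTEN mRNA measured by TaqMan qRT-PCR, normalized to ACTB/GAPDH/POLR2A, bidirectional fit versus DMSO.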

[9] = read-out: solute carrier (SLC22A1), SLC22A1 (gene 6580); assay: LTEA_HepaRG_SLC22A1: Life Technologies and Expression Analysis (LTEA) Assay for solute carrier (SLC22A1) using HepaRG (AID 2283524)
How it was run: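 Human HepaRG cells were plated 48 h, switched to serum-free induction medium, then exposed in duplicate for 48 h to 8-point half-log series from 100 uM in 0.5% DMSO. SLC22A1 mRNA measured by qRT-PCR, normalized to ACTB/GAPDH/POLR2A, fitted bidirectionally versus DMSO.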

[10] = read-out: Pyruvate Dehydrogenase Kinase 4 (PDK4), PDK4 (gene 5166); assay: LTEA_HepaRG_PDK4: Life Technologies and Expression Analysis (LTEA) Assay for Pyruvate Dehydrogenase Kinase 4 (PDK4) using HepaRG (AID 2283525)
How it was run: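 Differentiated human HepaRG cells, pre-cultured 48 h, were exposed in duplicate for 48 h in serum-free induction medium to eight half-log concentrations up to 100 uM in 0.5% DMSO. PDK4 mRNA was quantified by qRT-PCR, normalized to ACTB, GAPDH and POLR2A, bidirectional fitting versus DMSO.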

[11] = read-out: Nuclear factor erythroid 2-related factor 2 (Homo sapiens) (UniProt Q16236); assay: LTEA_HepaRG_NFE2L2: Life Technologies and Expression Analysis (LTEA) Assay for Nuclear factor erythroid 2-related factor 2 (NFE2L2) Transcription Factor using HepaRG (AID 2283527)
How it was run: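 Differentiated human HepaRG cells in serum-free induction medium were exposed for 48 h to eight concentrations (top 100 uM, half-log dilutions, 0.5% DMSO), in duplicate. NFE2L2 mRNA was quantified by TaqMan qRT-PCR, normalized to ACTB, GAPDH and POLR2A, with bidirectional fitting versus DMSO.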

[12] = read-out: succinate dehydrogenase complex iron sulfur subunit B (SDHB), SDHB (gene 6390); assay: LTEA_HepaRG_SDHB: Life Technologies and Expression Analysis (LTEA) Assay for succinate dehydrogenase complex iron sulfur subunit B (SDHB) using HepaRG (AID 2283528)
How it was run: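 HepaRG, 48 h exposure, 8-pt half-log series from 100 uM in 0.5% DMSO, duplicates. Readout: SDHB mRNA by Fluidigm qRT-PCR vs housekeeping genes; bidirectional fit relative to DMSO.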

[13] = read-out: Signal transducer and activator of transcription 3 (Homo sapiens) (UniProt P40763); assay: LTEA_HepaRG_STAT3: Life Technologies and Expression Analysis (LTEA) Assay for Signal transducer and activator of transcription (STAT3) using HepaRG (AID 2283529)
How it was run: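 Differentiated human HepaRG cells in serum-free induction medium were exposed in duplicate for 48 h to eight half-log concentrations up to 100 uM in 0.5% DMSO. STAT3 mRNA was quantified by TaqMan qRT-PCR, normalized to ACTB, GAPDH and POLR2A, and fitted bidirectionally against DMSO.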

[14] = read-out: solute carrier (SLCO1B1), SLCO1B1 (gene 10599); assay: LTEA_HepaRG_SLCO1B1: Life Technologies and Expression Analysis (LTEA) Assay for solute carrier (SLCO1B1) using HepaRG (AID 2283530)
How it was run: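 Human HepaRG cultures treated for 48 h with an eight-concentration half-log series topping at 100 uM; SLCO1B1 measured by qRT-PCR and fitted bidirectionally relative to DMSO.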

[15] = read-out: sulfotransferase 2A1 (SULT2A1), SULT2A1 (gene 6822); assay: LTEA_HepaRG_SULT2A1: Life Technologies and Expression Analysis (LTEA) Assay for sulfotransferase 2A1 (SULT2A1) using HepaRG (AID 2283531)
How it was run: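 Gene-expression endpoint in a human liver cell line: SULT2A1 mRNA change after 48 h chemical treatment, curves fitted in both directions relative to 0.5% DMSO vehicle. Concentrations spanned eight half-log steps from 100 uM.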

[16] = read-out: Transforming Growth Factor (TGFA), TGFA (gene 7039); assay: LTEA_HepaRG_TGFA: Life Technologies and Expression Analysis (LTEA) Assay for Transforming Growth Factor (TGFA) using HepaRG (AID 2283532)
How it was run: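 Differentiated human HepaRG cells, plated 48 h then switched to serum-free induction medium, were exposed in duplicate for 48 h to 8-point half-log series from 100 uM in 0.5% DMSO. TGFA mRNA measured by qRT-PCR, normalized to ACTB/GAPDH/POLR2A, bidirectional fit versus DMSO.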

[17] = read-out: Transforming Growth Factor (TGFB1), TGFB1 (gene 7040); assay: LTEA_HepaRG_TGFB1: Life Technologies and Expression Analysis (LTEA) Assay for Transforming Growth Factor (TGFB1) Transporter using HepaRG (AID 2283533)
How it was run: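 Eight-point concentration-response (max 100 uM, half-log) in HepaRG under serum-free induction conditions, 48 h. TGFB1 mRNA by qRT-PCR, housekeeping-normalized.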

[18] = read-out: TIMP1, TIMP1 (gene 7076); assay: LTEA_HepaRG_TIMP1: Life Technologies and Expression Analysis (LTEA) Assay for TIMP1 using HepaRG (AID 2283534);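 also: TaqMan qRT-PCR signal normalized to ACTB GAPDH and POLR2A housekeeping genes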
How it was run: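 TIMP1 induction or repression in HepaRG cells after 48 h chemical exposure (eight concentrations, highest 100 uM), assessed by normalized qRT-PCR with bidirectional fitting to DMSO controls.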

[19] = read-out: Tumor necrosis factor receptor 1 (TNFRSF1A), TNFRSF1A (gene 7132); assay: LTEA_HepaRG_TNFRSF1A: Life Technologies and Expression Analysis (LTEA) Assay for Tumor necrosis factor receptor 1 (TNFRSF1A) using HepaRG (AID 2283535)
How it was run: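 Assay uses 48 h chemical treatment of differentiated HepaRG monolayers, tested in duplicate at eight concentrations from 100 uM downward in 0.5% DMSO. mRNA is normalized to ACTB, GAPDH and POLR2A, with induction or suppression fitted relative to vehicle.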

[20] = read-out: NAD(P)H dehydrogenase [quinone] 1 (NQO1), NQO1 (gene 1728); assay: LTEA_HepaRG_NQO1: Life Technologies and Expression Analysis (LTEA) Assay for NAD(P)H dehydrogenase [quinone] 1 (NQO1) using HepaRG (AID 2283526)
How it was run: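 Differentiated human HepaRG cells in serum-free induction medium, dosed in duplicate for 48 h at 8 half-log concentrations up to 100 uM in 0.5% DMSO. NQO1 mRNA by qRT-PCR normalized to ACTB, GAPDH, POLR2A; bidirectional fit versus DMSO baseline.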

Measured: AC50

Sequence of Nuclear factor NF-kappa-B p105 subunit (Homo sapiens) (P19838 whole entry, looked up): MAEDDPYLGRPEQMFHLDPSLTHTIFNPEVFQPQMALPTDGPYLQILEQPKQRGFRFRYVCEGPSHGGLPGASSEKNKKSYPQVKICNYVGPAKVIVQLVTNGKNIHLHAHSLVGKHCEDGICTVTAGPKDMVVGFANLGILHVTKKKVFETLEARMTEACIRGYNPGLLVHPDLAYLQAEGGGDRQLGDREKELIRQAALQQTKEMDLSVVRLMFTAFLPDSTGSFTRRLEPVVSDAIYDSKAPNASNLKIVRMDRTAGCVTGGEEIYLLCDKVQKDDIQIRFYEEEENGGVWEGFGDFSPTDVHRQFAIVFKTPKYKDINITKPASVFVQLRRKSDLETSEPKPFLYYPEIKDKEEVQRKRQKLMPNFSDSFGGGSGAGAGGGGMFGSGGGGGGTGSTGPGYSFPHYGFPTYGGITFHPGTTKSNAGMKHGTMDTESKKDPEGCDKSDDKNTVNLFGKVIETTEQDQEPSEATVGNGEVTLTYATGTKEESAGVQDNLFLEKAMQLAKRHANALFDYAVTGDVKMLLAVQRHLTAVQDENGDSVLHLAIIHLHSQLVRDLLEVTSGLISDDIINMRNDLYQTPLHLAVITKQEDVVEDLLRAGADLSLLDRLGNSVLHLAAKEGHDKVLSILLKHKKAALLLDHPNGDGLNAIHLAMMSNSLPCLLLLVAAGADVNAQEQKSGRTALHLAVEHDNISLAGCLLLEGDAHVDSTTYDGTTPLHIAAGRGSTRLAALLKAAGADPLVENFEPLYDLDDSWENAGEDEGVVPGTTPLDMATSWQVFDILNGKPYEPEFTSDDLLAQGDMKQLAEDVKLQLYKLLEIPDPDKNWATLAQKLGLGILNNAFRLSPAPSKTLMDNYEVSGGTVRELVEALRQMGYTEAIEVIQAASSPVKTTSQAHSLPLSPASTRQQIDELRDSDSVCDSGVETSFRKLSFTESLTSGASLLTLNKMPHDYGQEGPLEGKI
Sequence of Nuclear factor erythroid 2-related factor 2 (Homo sapiens) (Q16236 whole entry, looked up): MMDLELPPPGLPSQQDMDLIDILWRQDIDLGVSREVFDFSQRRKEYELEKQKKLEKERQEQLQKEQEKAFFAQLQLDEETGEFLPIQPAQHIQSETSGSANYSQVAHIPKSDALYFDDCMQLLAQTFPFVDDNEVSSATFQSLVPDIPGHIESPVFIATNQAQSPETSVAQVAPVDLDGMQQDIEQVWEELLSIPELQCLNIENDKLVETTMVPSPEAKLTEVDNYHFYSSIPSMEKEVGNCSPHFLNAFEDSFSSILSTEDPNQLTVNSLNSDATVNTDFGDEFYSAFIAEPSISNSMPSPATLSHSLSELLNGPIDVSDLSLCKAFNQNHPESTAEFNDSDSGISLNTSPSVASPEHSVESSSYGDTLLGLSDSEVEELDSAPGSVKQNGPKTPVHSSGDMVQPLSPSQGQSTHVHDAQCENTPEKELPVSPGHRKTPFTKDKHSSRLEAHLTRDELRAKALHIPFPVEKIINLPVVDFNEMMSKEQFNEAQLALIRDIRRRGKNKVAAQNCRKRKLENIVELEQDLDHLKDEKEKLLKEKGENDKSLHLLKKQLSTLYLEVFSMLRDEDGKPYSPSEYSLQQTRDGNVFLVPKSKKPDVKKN
Sequence of Signal transducer and activator of transcription 3 (Homo sapiens) (P40763 whole entry, looked up): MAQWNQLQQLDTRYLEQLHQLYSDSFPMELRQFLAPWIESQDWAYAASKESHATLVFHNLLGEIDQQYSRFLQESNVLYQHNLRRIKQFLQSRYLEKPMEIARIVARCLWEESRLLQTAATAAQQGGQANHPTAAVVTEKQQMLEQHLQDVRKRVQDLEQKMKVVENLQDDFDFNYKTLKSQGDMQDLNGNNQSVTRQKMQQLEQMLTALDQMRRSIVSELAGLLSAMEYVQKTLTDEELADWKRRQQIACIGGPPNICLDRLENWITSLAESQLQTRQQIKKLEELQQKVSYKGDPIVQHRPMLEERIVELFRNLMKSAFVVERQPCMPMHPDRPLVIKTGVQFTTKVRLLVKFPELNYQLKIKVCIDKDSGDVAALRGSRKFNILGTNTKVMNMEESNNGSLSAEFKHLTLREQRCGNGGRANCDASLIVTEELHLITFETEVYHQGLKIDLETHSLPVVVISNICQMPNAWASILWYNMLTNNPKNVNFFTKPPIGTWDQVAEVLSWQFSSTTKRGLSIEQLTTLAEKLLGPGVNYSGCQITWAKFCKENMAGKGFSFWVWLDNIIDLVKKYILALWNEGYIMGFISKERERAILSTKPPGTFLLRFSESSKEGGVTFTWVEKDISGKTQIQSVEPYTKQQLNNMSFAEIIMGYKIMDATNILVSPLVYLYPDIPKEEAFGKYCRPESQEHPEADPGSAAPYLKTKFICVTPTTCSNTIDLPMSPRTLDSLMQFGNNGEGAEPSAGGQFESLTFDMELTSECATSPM

Cc1ccc(C(C)(C)C)c(O)c1
not listed: [20]
inactive: all other assays above

COc1ccc(OC(F)(F)F)cc1CN[C@H]1CCCN[C@H]1c1ccccc1
active: [2] 75.8 µM | [3] 7.25 µM | [4] 80.2 µM | [5] 55.2 µM | [7] 90 µM | [9] 50 µM | [11] 14.7 µM | [13] 73.4 µM | [15] 81.2 µM | [19] 93.1 µM
inactive: [1] | [6] | [10] | [20] | [12] | [14] | [16] | [17] | [18]

OCC(O)CO
active: [6] 1.06 µM
not listed: [20]
inactive: all other assays above

Cc1cc(SC2=C(O)C[C@@](CCc3ccc(N)cc3)(C(C)C)OC2=O)c(C(C)(C)C)cc1CO
active: [9] 7.05 µM | [10] 13.5 µM | [15] 9.92 µM
not listed: [20]
inactive: all other assays above

CCCCC(CC)CO (stereo not drawn)
not listed: [20]
inactive: all other assays above

c1ccc2occc2c1
not listed: [20]
inactive: all other assays above

CC(C)OC(=O)C(C)(C)Oc1ccc(C(=O)c2ccc(Cl)cc2)cc1
active: [4] 0.0439 µM | [10] 16.7 µM
not listed: [20]
inactive: all other assays above
